Measurements published in the supplement of paper PMC8728848.
Many of the other results were omitted from the sample, so the strongest signals are more common in it than they were.

Assays:
Assay in all cases: glycan array binding signal (z-score within array); higher = stronger binding
Conditions in all cases: glycan notation: IUPAC condensed, linker removed
[1] = biological target: Fuc(a1-2)Gal(b1-4)GlcNAc(b1-6)GalNAc
In short: (§1)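 Glycan array binding is given as a within-array Z-score, which can be read as non-binding when negative. The arrays, 3228 of them, came from the Consortium for Functional Glycomics database and were retained only where the protein sequence was available. Z-scores were averaged across arrays of the same protein sequence at different concentrations or buffers and across linkers.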

[2] = biological target: Fuc(a1-2)[Gal(a1-3)]Gal(b1-3)GalNAc
In short: as §1

[3] = biological target: Fuc(a1-2)[Gal(a1-3)]Gal(b1-3)GlcNAc
In short: as §1

[4] = biological target: Fuc(a1-2)[Gal(a1-3)]Gal(b1-3)GlcNAc(b1-2)Man(a1-3)[Fuc(a1-2)[Gal(a1-3)]Gal(b1-3)GlcNAc(b1-2)Man(a1-6)]Man(b1-4)GlcNAc(b1-4)[Fuc(a1-6)]GlcNAc
In short: as §1

[5] = biological target: Fuc(a1-2)[Gal(a1-3)]Gal(b1-4)GlcNAc(b1-3)[Fuc(a1-2)[Gal(a1-3)]Gal(b1-4)GlcNAc(b1-6)]GalNAc
In short: as §1

[6] = biological target: Fuc(a1-2)[GalNAc(a1-3)]Gal(b1-4)GlcNAc(b1-3)[Fuc(a1-2)[GalNAc(a1-3)]Gal(b1-4)GlcNAc(b1-6)]GalNAc
In short: as §1

[7] = biological target: Fuc(a1-3)[Gal(b1-4)]GlcNAc(b1-3)Gal(b1-4)[Fuc(a1-3)]GlcNAc(b1-3)Gal(b1-4)[Fuc(a1-3)]GlcNAc
In short: as §1

[8] = biological target: Gal(a1-3)Gal(b1-3)[Fuc(a1-4)]GlcNAc(b1-2)Man(a1-3)[Gal(a1-3)Gal(b1-3)[Fuc(a1-4)]GlcNAc(b1-2)Man(a1-6)]Man(b1-4)GlcNAc(b1-4)GlcNAc
In short: as §1

[9] = biological target: Gal(b1-3)GalNAc(b1-3)Gal(a1-4)Gal(b1-4)Glc
In short: as §1

[10] = biological target: Gal(b1-3)GlcNAc(a1-3)Gal(b1-4)GlcNAc
In short: as §1

[11] = biological target: Gal(b1-3)GlcNAc(b1-2)Man(a1-3)[GlcNAc(b1-4)][Gal(b1-3)GlcNAc(b1-2)Man(a1-6)]Man(b1-4)GlcNAc(b1-4)GlcNAc
In short: as §1

[12] = biological target: Gal(b1-3)GlcNAc(b1-3)Gal(b1-4)Glc
In short: as §1

[13] = biological target: Gal(b1-3)[Fuc(a1-4)]GlcNAc(b1-2)Man
In short: as §1

[14] = biological target: Gal(b1-3)[Neu5Ac(a2-6)]GlcNAc(b1-4)Gal(b1-4)Glc
In short: as §1

[15] = biological target: Gal(b1-4)GlcNAc
In short: as §1

[16] = biological target: Gal(b1-4)GlcNAc(b1-2)Man(a1-6)[GlcNAc(b1-2)Man(a1-3)]Man(b1-4)GlcNAc(b1-4)GlcNAc
In short: as §1

[17] = biological target: Gal(b1-4)GlcNAc(b1-2)[Gal(b1-4)GlcNAc(b1-4)]Man(a1-3)[GlcNAc(b1-4)][Gal(b1-4)GlcNAc(b1-2)Man(a1-6)]Man(b1-4)GlcNAc(b1-4)GlcNAc
In short: as §1

[18] = biological target: Gal(b1-4)GlcNAc(b1-3)Gal(b1-4)GlcNAc(b1-3)Gal(b1-4)GlcNAc(b1-2)Man(a1-3)[Gal(b1-4)GlcNAc(b1-3)Gal(b1-4)GlcNAc(b1-3)Gal(b1-4)GlcNAc(b1-2)Man(a1-6)]Man(b1-4)GlcNAc(b1-4)[Fuc(a1-6)]GlcNAc
In short: as §1

[19] = biological target: Gal(b1-4)GlcNAc(b1-3)Gal(b1-4)GlcNAc(b1-3)Gal(b1-4)GlcNAc(b1-3)Gal(b1-4)GlcNAc(b1-2)Man(a1-3)[Gal(b1-4)GlcNAc(b1-3)Gal(b1-4)GlcNAc(b1-3)Gal(b1-4)GlcNAc(b1-3)Gal(b1-4)GlcNAc(b1-2)Man(a1-6)]Man(b1-4)GlcNAc(b1-4)[Fuc(a1-6)]GlcNAc
In short: as §1

[20] = biological target: Gal(b1-4)GlcNAc(b1-3)Gal(b1-4)GlcNAc(b1-3)Gal(b1-4)GlcNAc(b1-3)Gal(b1-4)GlcNAc(b1-2)[Gal(b1-4)GlcNAc(b1-3)Gal(b1-4)GlcNAc(b1-3)Gal(b1-4)GlcNAc(b1-3)Gal(b1-4)GlcNAc(b1-6)]Man(a1-6)[Gal(b1-4)GlcNAc(b1-3)Gal(b1-4)GlcNAc(b1-3)Gal(b1-4)GlcNAc(b1-3)Gal(b1-4)GlcNAc(b1-2)Man(a1-3)]Man(b1-4)GlcNAc(b1-4)[Fuc(a1-6)]GlcNAc
In short: as §1

[21] = biological target: Gal(b1-4)GlcNAc(b1-3)Gal(b1-4)GlcNAc(b1-3)Gal(b1-4)GlcNAc(b1-3)Gal(b1-4)GlcNAc(b1-3)Gal(b1-4)GlcNAc(b1-2)Man(a1-3)[Gal(b1-4)GlcNAc(b1-3)Gal(b1-4)GlcNAc(b1-3)Gal(b1-4)GlcNAc(b1-3)Gal(b1-4)GlcNAc(b1-3)Gal(b1-4)GlcNAc(b1-2)Man(a1-6)]Man(b1-4)GlcNAc(b1-4)[Fuc(a1-6)]GlcNAc
In short: as §1

[22] = biological target: Gal(b1-6)Gal
In short: as §1

[23] = biological target: Gal3S(b1-3)GalNAc
In short: as §1

[24] = biological target: Gal3S(b1-4)[Fuc(a1-3)]Glc6S
In short: as §1

[25] = biological target: Gal6S(b1-4)Glc
In short: as §1

[26] = biological target: Gal6S(b1-4)GlcNAc6S
In short: as §1

[27] = biological target: GalNAc(b1-4)GlcNAc6S
In short: as §1

[28] = biological target: Glc(a1-6)Glc(a1-6)Glc
In short: as §1

[29] = biological target: GlcA(b1-3)Gal
In short: as §1

[30] = biological target: GlcNAc(a1-4)Gal(b1-4)GalNAc
In short: as §1

[31] = biological target: GlcNAc(b1-2)Man(a1-3)[GlcNAc(b1-4)][GlcNAc(b1-2)Man(a1-6)]Man(b1-4)GlcNAc(b1-4)[Fuc(a1-6)]GlcNAc
In short: as §1

[32] = biological target: GlcNAc(b1-2)[GlcNAc(b1-4)]Man(a1-3)[GlcNAc(b1-4)][GlcNAc(b1-2)Man(a1-6)]Man(b1-4)GlcNAc(b1-4)GlcNAc
In short: as §1

[33] = biological target: GlcNAc(b1-2)[GlcNAc(b1-6)]Man(a1-6)[GlcNAc(b1-2)Man(a1-3)]Man(b1-4)GlcNAc(b1-4)[Fuc(a1-6)]GlcNAc
In short: as §1

[34] = biological target: GlcNAc(b1-3)Gal(b1-4)GlcNAc(b1-2)[GlcNAc(b1-3)Gal(b1-4)GlcNAc(b1-6)]Man(a1-6)[GlcNAc(b1-3)Gal(b1-4)GlcNAc(b1-2)Man(a1-3)]Man(b1-4)GlcNAc(b1-4)GlcNAc
In short: as §1

[35] = biological target: GlcNAc(b1-3)Gal(b1-4)GlcNAc(b1-3)Gal(b1-4)GlcNAc(b1-2)Man(a1-3)[GlcNAc(b1-3)Gal(b1-4)GlcNAc(b1-3)Gal(b1-4)GlcNAc(b1-2)Man(a1-6)]Man(b1-4)GlcNAc(b1-4)GlcNAc
In short: as §1

[36] = biological target: GlcNAc(b1-3)Gal(b1-4)GlcNAc(b1-3)[GlcNAc(b1-3)Gal(b1-4)GlcNAc(b1-3)]GalNAc
In short: as §1

[37] = biological target: Kdn(a2-6)Gal(b1-4)GlcNAc
In short: as §1

[38] = biological target: Neu5Ac(a2-3)Gal(b1-3)GlcNAc(b1-6)GalNAc
In short: as §1

[39] = biological target: Neu5Ac(a2-3)Gal(b1-3)GlcNAc6S
In short: as §1

[40] = biological target: Neu5Ac(a2-3)Gal(b1-3)[Neu5Ac(a2-6)]GlcNAc(b1-3)[Fuc(a1-3)[Gal(b1-4)]GlcNAc(b1-6)]Gal(b1-4)Glc
In short: as §1

[41] = biological target: Neu5Ac(a2-3)Gal(b1-4)Glc
In short: as §1

[42] = biological target: Neu5Ac(a2-3)Gal(b1-4)GlcNAc(b1-3)Gal(b1-3)GlcNAc
In short: as §1

[43] = biological target: Neu5Ac(a2-3)Gal(b1-4)GlcNAc(b1-6)[Gal(b1-3)]GalNAc
In short: as §1

[44] = biological target: Neu5Ac(a2-3)GalNAc
In short: as §1

[45] = biological target: Neu5Ac(a2-6)Gal(b1-4)GlcNAc(b1-2)Man(a1-3)Man(b1-4)GlcNAc(b1-4)GlcNAc
In short: as §1

[46] = biological target: Neu5Ac(a2-8)Neu5Ac(a2-3)Gal(b1-3)GalNAc(b1-4)[Neu5Ac(a2-8)Neu5Ac(a2-3)]Gal(b1-4)Glc
In short: as §1

[47] = biological target: Neu5Ac(a2-8)Neu5Ac(a2-8)Neu5Ac
In short: as §1

[48] = biological target: Neu5Gc(a2-3)Gal(b1-4)GlcNAc
In short: as §1

B1: Sebin1 (Coprinopsis cinerea), A8PEE3 (protein)
chain: MTSPFYAHIHNVQDDNTWRFTLIFANRATADEWWRAISEAPANTSIAKSITRVTPQYYTHDVNIWNIWNFFADGNIKSISERFRGRLFIVLENDRGGRGITVIPPVPIVDHVSGNWFYIRSKTAPHLFWYYDERRSSIYASKEKRTRFKISIRNPSSQTPKNAIMINTDDVTIHIKENLYVGVDNNLGHIIPTRAYRTFKFGELESGAIAGFDVVENIEERCSSTFDGASLSISGPDSSSPGEPWELV
**Q.** What does the source list for B1?
**A.** glycan array binding signal (z-score) [1]: 4.71; glycan array binding signal (z-score) [2]: -0.147; glycan array binding signal (z-score) [3]: -0.29; glycan array binding signal (z-score) [4]: 2.8; glycan array binding signal (z-score) [5]: 3.52; glycan array binding signal (z-score) [6]: 1.28; glycan array binding signal (z-score) [7]: -0.039; glycan array binding signal (z-score) [8]: 2.45; glycan array binding signal (z-score) [9]: 0.187; glycan array binding signal (z-score) [10]: -0.485; glycan array binding signal (z-score) [11]: 2.39; glycan array binding signal (z-score) [12]: -0.671; glycan array binding signal (z-score) [13]: 0.391; glycan array binding signal (z-score) [14]: 0.647; glycan array binding signal (z-score) [15]: -0.703; glycan array binding signal (z-score) [16]: -0.684; glycan array binding signal (z-score) [17]: 0.136; glycan array binding signal (z-score) [18]: 13.4; glycan array binding signal (z-score) [19]: 6.4; glycan array binding signal (z-score) [20]: 2.44; glycan array binding signal (z-score) [21]: 2.62; glycan array binding signal (z-score) [22]: 0.332; glycan array binding signal (z-score) [23]: -0.501; glycan array binding signal (z-score) [24]: 0.696; glycan array binding signal (z-score) [25]: 0.006; glycan array binding signal (z-score) [26]: 0.222; glycan array binding signal (z-score) [27]: 0.053; glycan array binding signal (z-score) [28]: -0.354; glycan array binding signal (z-score) [29]: -0.505; glycan array binding signal (z-score) [30]: -0.32; glycan array binding signal (z-score) [31]: -0.296; glycan array binding signal (z-score) [32]: 2.33; glycan array binding signal (z-score) [33]: -0.058; glycan array binding signal (z-score) [34]: -0.792; glycan array binding signal (z-score) [35]: 0.145; glycan array binding signal (z-score) [36]: -0.696; glycan array binding signal (z-score) [37]: -0.282; glycan array binding signal (z-score) [38]: -0.335; glycan array binding signal (z-score) [39]: -0.146; glycan array binding signal (z-score) [40]: -0.727; glycan array binding signal (z-score) [41]: 3.86; glycan array binding signal (z-score) [42]: -0.415; glycan array binding signal (z-score) [43]: 2.49; glycan array binding signal (z-score) [44]: -0.458; glycan array binding signal (z-score) [45]: -0.4; glycan array binding signal (z-score) [46]: -0.152; glycan array binding signal (z-score) [47]: -0.546; glycan array binding signal (z-score) [48]: -0.074
